Several values for one entry are separate records, joined by “and”; a condition that tells them apart may be missing. Identical values can stand only once. Compounds without any hit were thinned out: in the full panel of roughly 79,000, 15% have a hit. A structure can be active in one record and inactive in another. Activity calls are given as the source filed them. Rule as the data show it: active = growth inhibition above about 70%; inactive = the rest.
Tests used:
[1] = NCI Yeast Anticancer Drug Screen. Data for the rad50 strain (AID 155);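 also: 0% = growth of vehicle-only cultures of the same strain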; settings: S. cerevisiae rad50 strain growth inhibition, stronger effect = higher value
In short: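 Relative growth inhibition (compound vs vehicle) was measured in yeast with a defined repair-gene alteration.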

[2] = NCI Yeast Anticancer Drug Screen. Data for the mec2-1 strain (AID 157); settings: S. cerevisiae mec2-1 strain, stronger effect = higher value
In short: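 Growth inhibition is read against vehicle-treated controls after compound exposure of the mec2-1 yeast strain, which is defective in DNA damage repair or cell cycle control.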

[3] = NCI Yeast Anticancer Drug Screen. Data for the sgs1 mgt1 strain (AID 161);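 also: 0% = growth of cultures given vehicle only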; settings: S. cerevisiae sgs1 mgt1 strain, stronger effect = higher value
In short: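 Percent growth inhibition was derived by comparing compound-exposed mutant yeast with vehicle-exposed cultures. The strain carries alterations in DNA damage repair.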

[4] = NCI Yeast Anticancer Drug Screen. Data for the cln2 rad14 strain (AID 165);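 also: 0% = growth equal to vehicle treated cultures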; settings: S. cerevisiae cln2 rad14 strain, stronger effect = higher value
In short: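 Growth inhibition, relative to vehicle-treated controls, is the read-out. The test organism is a yeast strain with defined genetic alterations, cln2 rad14.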

[5] = NCI Yeast Anticancer Drug Screen. Data for the bub3 strain (AID 167); settings: S. cerevisiae bub3 mutant strain, stronger effect = higher value
In short: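 Screening used yeast with an engineered genetic alteration affecting cell cycle control. Compound-exposed cultures were compared with vehicle cultures, and reduced growth was taken as inhibition.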

[6] = NCI Yeast Anticancer Drug Screen. Data for the wt2 strain (AID 169);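 also: 0% = growth of vehicle-treated yeast cultures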; settings: S. cerevisiae wt2 strain growth inhibition, stronger effect = higher value
In short: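 Compound exposure of yeast; growth compared with vehicle controls; inhibition reported.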

[7] = NCI Yeast Anticancer Drug Screen. Data for the mlh1 rad18 strain (AID 175); settings: S. cerevisiae mlh1 rad18 strain growth inhibition, stronger effect = higher value
In short: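 Cells of a genetically altered yeast strain, deficient in DNA damage repair, were treated with compound. Their growth was then compared with that of vehicle-treated cultures to give inhibition.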

[8] = at 5.0 µM (retest, dose inferred, filed as 0.5)
[9] = at 50.0 µM (retest, dose inferred, filed as 5.0)

Measured: growth inhibition

C[n+]1c2cc(N)ccc2cc2ccc(N)cc21
67.9% (inactive) and 78.2% (active): [3]; at 50.0 µM
97% (active) and 64% (inactive): [4]; [9]
11% (inactive) and 100% (active): [2]; [8]
97% (active) and 44% (inactive): [3]; [9]
55% (inactive) and 100% (active): [1]; [8]
28% (inactive) and 100% (active): [7]; [8]
inactive: [3]; [8] 3% and -17% | [4]; [8] 10% and 35% | [4]; at 50.0 µM 53.9% and 39.6% | [5]; [8] -1% and -18% | [6]; at 1.2 µM -6% | [6]; at 3.7 µM -12% | [6]; at 11.0 µM 4% | [6]; at 33.0 µM 25%
active: [1]; [9] 98% and 99% | [1]; at 50.0 µM 97.4% and 75.2% | [2]; [9] 99% and 100% | [2]; at 50.0 µM 75.3% and 79% | [5]; [9] 99% and 88% | [5]; at 50.0 µM 86.5% and 81.6% | [6]; at 100.0 µM 84% | [7]; [9] 97% and 100% | [7]; at 50.0 µM 91.3% and 83.5%

Cc1c2ccccc2c(C=O)c2ccccc12
inactive: [1]; [8] 40% | [2]; [8] 44% | [3]; [8] -13% | [3]; [9] 57% | [4]; [8] 50% | [4]; [9] 59% | [5]; [8] 2% | [5]; [9] 67% | [6]; at 1.2 µM -11% | [6]; at 3.7 µM -16% | [6]; at 11.0 µM -4% | [6]; at 33.0 µM 23% | [7]; [8] 40%
active: [1]; [9] 96% | [1]; at 50.0 µM 86.2% | [2]; [9] 99% | [2]; at 50.0 µM 89% | [3]; at 50.0 µM 91.2% | [4]; at 50.0 µM 88.2% | [5]; at 50.0 µM 88.5% | [6]; at 100.0 µM 93% | [7]; [9] 99% | [7]; at 50.0 µM 87.4%

N#CCCC(CCC#N)(CCC#N)C(=O)c1ccccc1
inactive: [1]; [8] 10% | [1]; [9] 4% | [1]; at 50.0 µM 11.6% and 20.9% | [2]; [8] -15% | [2]; [9] -6% | [2]; at 50.0 µM 15.8% and -3.15% | [3]; [8] 7% | [3]; [9] 8% | [3]; at 50.0 µM 33.2% and -28.8% | [4]; [8] 4% | [4]; [9] 14% | [4]; at 50.0 µM 26.1% and 18.9% | [5]; [8] 10% | [5]; [9] 23% | [5]; at 50.0 µM 18.1% and 7.55%

COc1cc2c(c(OC)c1OC)-c1ccc(SC)c(=O)cc1C(NC(=O)c1ccccc1)CC2 (stereo not given)
active: [1]; at 50.0 µM 79.8% | [2]; at 50.0 µM 86.9% | [3]; [9] 81% | [3]; at 50.0 µM 83.5% | [5]; at 50.0 µM 78.5% | [7]; [9] 70%
inactive: [1]; [8] -9% | [1]; [9] 65% | [2]; [8] -20% | [2]; [9] 61% | [3]; [8] 5% | [4]; [8] 11% | [4]; [9] 48% | [4]; at 50.0 µM 52.9% | [5]; [8] -29% | [5]; [9] 63% | [7]; [8] -6%

C/C(N=NC(=S)N1CCCCCC1)=C1\C=CC=CN1O
inactive: [1]; [8] 17% | [1]; [9] 38% | [2]; [8] 12% | [2]; [9] 31% | [3]; [8] 14% | [3]; [9] 27% | [3]; at 50.0 µM 68.4% | [4]; [8] 19% | [4]; [9] 31% | [4]; at 50.0 µM 30.6% | [5]; [8] 21% | [5]; [9] 33% | [5]; at 50.0 µM 69% | [7]; [8] 24% | [7]; [9] 44%
active: [1]; at 50.0 µM 72.9% | [2]; at 50.0 µM 74.2%

CC[C@](O)(CC(=O)O[C@H]1C(=O)O[C@@H]2C[C@H]3C(C)=CC(=O)[C@@H](O)[C@]3(C)[C@H]3[C@@]4(O)OC[C@]32[C@@H]1[C@@H](C)[C@H]4O)C(C)C
active: [1]; [9] 97% | [1]; at 50.0 µM 88.9% | [2]; [9] 98% | [2]; at 50.0 µM 91.7% | [3]; [9] 98% | [3]; at 50.0 µM 88.9% | [4]; [9] 98% | [4]; at 50.0 µM 92.1% | [5]; [9] 98% | [5]; at 50.0 µM 90.3% | [7]; [9] 97%
inactive: [1]; [8] 44% | [2]; [8] 35% | [3]; [8] 57% | [4]; [8] 58% | [5]; [8] 51% | [7]; [8] 50%

CCN1CCC(O)(c2ccc(Oc3ccccc3)cc2)C(C(=O)c2ccc(Oc3ccccc3)cc2)C1 (stereo not given)
inactive: [1]; [8] 25% | [1]; [9] 19% | [1]; at 50.0 µM 32.9% | [2]; [8] -10% | [2]; [9] -8% | [2]; at 50.0 µM 22.5% | [3]; [8] 23% | [3]; [9] 28% | [3]; at 50.0 µM -21.9% | [4]; [8] 18% | [4]; [9] 35% | [4]; at 50.0 µM 0.95% | [5]; [8] 14% | [5]; [9] 38% | [5]; at 50.0 µM -23.9% | [7]; [8] 18% | [7]; [9] 40%

Cc1ccc(NCCN(C)C)c2c(=O)c3cc(O)ccc3sc12
active: [1]; [9] 99% | [1]; at 50.0 µM 88.7% | [2]; [9] 99% | [2]; at 50.0 µM 91.3% | [3]; [9] 99% | [3]; at 50.0 µM 91.2% | [4]; [9] 98% | [4]; at 50.0 µM 90% | [5]; [9] 98% | [5]; at 50.0 µM 88.4% | [7]; [9] 99%
inactive: [1]; [8] 27% | [2]; [8] 5% | [3]; [8] 10% | [4]; [8] 15% | [5]; [8] 4% | [7]; [8] 18%

COc1cccc2c1C(=O)c1c(O)c3c(c(O)c1C2=O)C[C@@](O)(C(C)=O)C[C@@H]3OC1CC(O)C(O)C(C)O1 (stereo not given in full)
inactive: [1]; [8] 45% | [2]; [8] 21% | [3]; [8] 25% | [4]; [8] 46% | [5]; [8] 34% | [7]; [8] 40%
active: [1]; [9] 95% | [1]; at 50.0 µM 84.7% | [2]; [9] 94% | [2]; at 50.0 µM 88.3% | [3]; [9] 94% | [3]; at 50.0 µM 85.2% | [4]; [9] 90% | [4]; at 50.0 µM 83.3% | [5]; [9] 96% | [5]; at 50.0 µM 85.3% | [7]; [9] 93%

Clc1nc(Cl)c(Cl)c(Cl)n1
active: [1]; [9] 98% | [2]; [9] 100% | [2]; at 50.0 µM 72.5% | [3]; [9] 98% | [4]; [9] 92% | [5]; [9] 99% | [7]; [9] 98%
inactive: [1]; [8] 29% | [1]; at 50.0 µM 64% | [2]; [8] 23% | [3]; [8] 5% | [3]; at 50.0 µM 8.65% | [4]; [8] 11% | [4]; at 50.0 µM 13.1% | [5]; [8] 23% | [5]; at 50.0 µM 33% | [7]; [8] 39%

CC[C@@]1(OC(=O)C(N)CCCCN)C(=O)OCc2c1cc1n(c2=O)Cc2cc3ccccc3nc2-1 (stereo not given in full)
inactive: [2]; [8] 44% | [3]; [8] 18% | [3]; [9] -11% | [4]; [8] 13% | [4]; [9] -36% | [4]; at 50.0 µM 45.5% | [5]; [8] 22% | [5]; [9] 30% | [5]; at 50.0 µM 64.1% | [7]; [8] 48%
active: [1]; [8] 92% | [1]; [9] 95% | [1]; at 50.0 µM 80.3% | [2]; [9] 96% | [2]; at 50.0 µM 83.9% | [3]; at 50.0 µM 77.1% | [7]; [9] 91%

O=C1c2ccccc2-n2c1nc1ccccc1c2=O
inactive: [1]; [8] 18% | [2]; [8] 14% | [2]; [9] 48% | [2]; at 50.0 µM 57% | [3]; [8] 21% | [3]; [9] 39% | [3]; at 50.0 µM 29.2% | [4]; [8] 30% | [4]; [9] 43% | [4]; at 50.0 µM 17.9% | [5]; [8] 32% | [5]; [9] 57% | [5]; at 50.0 µM 53.1% | [7]; [8] 23% | [7]; [9] 62%
active: [1]; [9] 83% | [1]; at 50.0 µM 74%

Clc1ccc(CNNCc2ccc(Cl)cc2)cc1
inactive: [1]; [8] -12% | [2]; [8] 0% | [2]; at 50.0 µM -3.05% and -2.3% | [3]; [8] -2% | [3]; at 50.0 µM -3% and 58.5% | [4]; [8] -1% | [4]; at 50.0 µM -10.4% and 16.6% | [5]; [8] 46% | [7]; [8] -2% | [7]; at 50.0 µM 11.7% and 67.8%
active: [1]; [9] 85% | [2]; [9] 96% | [3]; [9] 98% | [4]; [9] 72% | [5]; [9] 96% | [7]; [9] 94%
7.2% (inactive) and 78.7% (active): [1]; at 50.0 µM
-9.95% (inactive) and 72.6% (active): [5]; at 50.0 µM

O=C1COC(=O)/C1=C/c1ccc2c(c1)OCO2
71% (active) and 61% (inactive): [4]; [9]
69% (inactive) and 93% (active): [3]; [9]
65.5% (inactive) and 88% (active): [5]; at 50.0 µM
active: [1]; [9] 78% and 86% | [1]; at 50.0 µM 76.6% and 77.4% | [2]; [9] 84% and 90% | [3]; at 50.0 µM 78.5% and 86.4% | [5]; [9] 82% and 89% | [7]; [9] 81% | [7]; at 50.0 µM 93.2% and 95.1%
64.1% (inactive) and 84.5% (active): [2]; at 50.0 µM
inactive: [1]; [8] 12% and 15% | [2]; [8] 16% and 26% | [3]; [8] 18% | [4]; [8] 4% and 15% | [4]; at 50.0 µM 56% and 54.6% | [5]; [8] 2% and 4% | [7]; [8] 9% and 14%

From PubChem BioAssay (NCI)
